Data as given in the supplement of paper PMC8975748.
Where a name gives a salt, the structure may show the parent alone. ± gives the standard deviation of the averaged measurements.

Legend:
[1] = test system: Saccharomyces cerevisiae BY4741 SeMeCo community; test: mean cell size (pixel area) (pixels); higher = larger cells; conditions: 10 µM; 24 h; SM minimal medium
Procedure, shortened: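 For 24 h, 70 µl of yeast culture diluted to OD600 = 0.3 from an overnight preculture at OD600 = 1.0 was kept in SM medium in 384-well plates acoustically predosed with drug, final 10 µM. The strain was Saccharomyces cerevisiae BY4741 forming a fluorescent community of four plasmids, each complementing one auxotrophy and carrying a fluorescent marker. Automated confocal microscopy of paraformaldehyde-fixed cells, analysed in Harmony, provided mean cell pixel area per well, which was averaged over 3 replicates. Same SeMeCo high-content imaging drug screen: Selleck FDA-approved drugs at 10 µM, 24 h in SM medium, 384-well plates, 3 replicates.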

[2] = test system: Saccharomyces cerevisiae BY4741 SeMeCo community; test: z-score of prototroph abundance vs DMSO median; higher = larger share of this subpopulation than in DMSO controls; conditions: 10 µM; 24 h; SM minimal medium; subpopulation (auxotrophy): Prototroph
Procedure, shortened: (§1)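 Four plasmids, each restoring a single auxotrophy and encoding a distinct fluorescent protein, were carried by a Saccharomyces cerevisiae BY4741 community. After overnight growth to OD600 1.0 and dilution to 0.3, 70 µl per well was grown for 24 h in minimal SM medium on 384-well plates acoustically predosed with library drugs at 10 µM final. Following paraformaldehyde fixation, automated confocal microscopy was used, with single-auxotroph fluorescent strains defining thresholds and autofluorescence correction. Subpopulation abundance was then scored as a z-score against the vehicle-well median.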

[3] = test system: Saccharomyces cerevisiae BY4741 SeMeCo community; test: z-score of subpopulation abundance vs DMSO median, subpopulation auxotrophic for M; higher = larger share of this subpopulation than in DMSO controls; conditions: 10 µM; 24 h; SM minimal medium; subpopulation (auxotrophy): M
Procedure, shortened: as §1

[4] = test system: Saccharomyces cerevisiae BY4741 SeMeCo community; test: z-score of subpopulation abundance vs DMSO median, subpopulation auxotrophic for L; higher = larger share of this subpopulation than in DMSO controls; conditions: 10 µM; 24 h; SM minimal medium; subpopulation (auxotrophy): L
Procedure, shortened: as §1

[5] = test system: Saccharomyces cerevisiae BY4741 SeMeCo community; test: z-score of subpopulation abundance vs DMSO median, subpopulation auxotrophic for U; higher = larger share of this subpopulation than in DMSO controls; conditions: 10 µM; 24 h; SM minimal medium; subpopulation (auxotrophy): U
Procedure, shortened: as §1

[6] = test system: Saccharomyces cerevisiae BY4741 SeMeCo community; test: z-score of subpopulation abundance vs DMSO median, subpopulation auxotrophic for H; higher = larger share of this subpopulation than in DMSO controls; conditions: 10 µM; 24 h; SM minimal medium; subpopulation (auxotrophy): H
Procedure, shortened: as §1

[7] = test system: Saccharomyces cerevisiae BY4741 SeMeCo community; test: z-score of subpopulation abundance vs DMSO median, subpopulation auxotrophic for LU; higher = larger share of this subpopulation than in DMSO controls; conditions: 10 µM; 24 h; SM minimal medium; subpopulation (auxotrophy): LU
Procedure, shortened: as §1

[8] = test system: Saccharomyces cerevisiae BY4741 SeMeCo community; test: z-score of subpopulation abundance vs DMSO median, subpopulation auxotrophic for LM; higher = larger share of this subpopulation than in DMSO controls; conditions: 10 µM; 24 h; SM minimal medium; subpopulation (auxotrophy): LM
Procedure, shortened: as §1

[9] = test system: Saccharomyces cerevisiae BY4741 SeMeCo community; test: z-score of subpopulation abundance vs DMSO median, subpopulation auxotrophic for HU; higher = larger share of this subpopulation than in DMSO controls; conditions: 10 µM; 24 h; SM minimal medium; subpopulation (auxotrophy): HU
Procedure, shortened: as §1

[10] = test system: Saccharomyces cerevisiae BY4741 SeMeCo community; test: z-score of subpopulation abundance vs DMSO median, subpopulation auxotrophic for UM; higher = larger share of this subpopulation than in DMSO controls; conditions: 10 µM; 24 h; SM minimal medium; subpopulation (auxotrophy): UM
Procedure, shortened: as §1

[11] = test system: Saccharomyces cerevisiae BY4741 SeMeCo community; test: z-score of subpopulation abundance vs DMSO median, subpopulation auxotrophic for HL; higher = larger share of this subpopulation than in DMSO controls; conditions: 10 µM; 24 h; SM minimal medium; subpopulation (auxotrophy): HL
Procedure, shortened: as §1

[12] = test system: Saccharomyces cerevisiae BY4741 SeMeCo community; test: z-score of subpopulation abundance vs DMSO median, subpopulation auxotrophic for HLU; higher = larger share of this subpopulation than in DMSO controls; conditions: 10 µM; 24 h; SM minimal medium; subpopulation (auxotrophy): HLU
Procedure, shortened: as §1

[13] = test system: Saccharomyces cerevisiae BY4741 SeMeCo community; test: z-score of subpopulation abundance vs DMSO median, subpopulation auxotrophic for HLM; higher = larger share of this subpopulation than in DMSO controls; conditions: 10 µM; 24 h; SM minimal medium; subpopulation (auxotrophy): HLM
Procedure, shortened: as §1

[14] = test system: Saccharomyces cerevisiae BY4741 SeMeCo community; test: z-score of subpopulation abundance vs DMSO median, subpopulation auxotrophic for HUM; higher = larger share of this subpopulation than in DMSO controls; conditions: 10 µM; 24 h; SM minimal medium; subpopulation (auxotrophy): HUM
Procedure, shortened: as §1

[15] = test system: Saccharomyces cerevisiae BY4741 SeMeCo community; test: z-score of subpopulation abundance vs DMSO median, subpopulation auxotrophic for LUM; higher = larger share of this subpopulation than in DMSO controls; conditions: 10 µM; 24 h; SM minimal medium; subpopulation (auxotrophy): LUM
Procedure, shortened: as §1

[16] = test system: Saccharomyces cerevisiae BY4741 SeMeCo community; test: z-score of subpopulation abundance vs DMSO median, subpopulation auxotrophic for HLUM; higher = larger share of this subpopulation than in DMSO controls; conditions: 10 µM; 24 h; SM minimal medium; subpopulation (auxotrophy): HLUM
Procedure, shortened: as §1

[17] = test system: Saccharomyces cerevisiae BY4741 SeMeCo community; test: z-score of subpopulation abundance vs DMSO median, subpopulation auxotrophic for HM; higher = larger share of this subpopulation than in DMSO controls; conditions: 10 µM; 24 h; SM minimal medium; subpopulation (auxotrophy): HM
Procedure, shortened: as §1

SMILES	mean cell size [1]	z-score of prototroph abundance [2]	z-score of subpopulation abundance [3]	z-score of subpopulation abundance [4]	z-score of subpopulation abundance [5]	z-score of subpopulation abundance [6]	z-score of subpopulation abundance [7]	z-score of subpopulation abundance [8]	z-score of subpopulation abundance [9]	z-score of subpopulation abundance [10]	z-score of subpopulation abundance [11]	z-score of subpopulation abundance [12]	z-score of subpopulation abundance [13]	z-score of subpopulation abundance [14]	z-score of subpopulation abundance [15]	z-score of subpopulation abundance [16]	z-score of subpopulation abundance [17]
NC(=NCCCCCCN=C(N)N=C(N)Nc1ccc(Cl)cc1)N=C(N)Nc1ccc(Cl)cc1 [Chlorhexidine?2HCl]	11.38 ± 0.084	1.92	-3.42	0.63	-2.8	2.59	-1.64	0.28	0.25	-3.13	2.14	3.88	0.93	-0.7	2.03	4.27	
Cc1cnc(NC(=O)C2=C(O)c3ccccc3S(=O)(=O)N2C)s1 [Meloxicam]	12.77 ± 0.087	1.47	-0.52	-0.61	-0.19	-0.59	-0.98	-0.94			-0.41	-1.26	-1.09	-0.88	-1.43		-0.89
CO[C@H]1C[C@@H]2CC[C@@H](C)[C@@](O)(O2)C(=O)C(=O)N2CCCC[C@H]2C(=O)O[C@H]([C@H](C)C[C@@H]2CC[C@@H](OCCO)[C@H](OC)C2)CC(=O)[C@H](C)/C=C(\C)[C@@H](O)[C@@H](OC)C(=O)[C@H](C)C[C@H](C)/C=C/C=C/C=C/1C [Everolimus (RAD001)]	14.17 ± 0.11	-18.1	-1.38	-0.87	2.5		2.59	4.3		12.8		22.9	19	32.4	12.4		22.4
NC(=O)N1c2ccccc2C=Cc2ccccc21 [Carbamazepine]	12.5 ± 0.21	0.13	-0.29	0.25	0.01	-0.43	-0.08	0.14	-0.56	-0.23		0.32	0.02	-0.5	0.24	-0.25	
CC[C@H]1OC(=O)C[C@@H](O)[C@H](C)[C@@H](O[C@@H]2O[C@H](C)[C@@H](O)[C@H](N(C)C)[C@H]2O)[C@@H](CCN2C[C@H](C)C[C@H](C)C2)C[C@@H](C)C(=O)/C=C/C(C)=C/[C@@H]1CO[C@@H]1O[C@H](C)[C@@H](O)[C@@H](OC)[C@H]1OC [Tilmicosin phosphate]	12.3 ± 0.3	0.18	-0.36	0.06	-0.3		-0.57	-0.81	-0.34	-0.01	-0.13	-0.18	-0.09	-0.09	-0.25	-0.75	
O=C(N[C@H](CO)[C@H](O)c1ccc([N+](=O)[O-])cc1)C(Cl)Cl [Chloramphenicol]	12.5 ± 0.17	-0.39	0.86	0.12			-0.22	0.1		-0.39	0.18	-0.24	0.01	0.42	0.23	0.45	
OCCN(CCO)c1nc(N2CCCCC2)c2nc(N(CCO)CCO)nc(N3CCCCC3)c2n1 [Dipyridamole]	12.5 ± 0.14	1.3	5.88	4.21	-6.98		-7.03	10.9		-8.15		-3.69	11.4	-6.13	-4.38	-1.34	
CN1CCc2cc3c(cc2C(=O)Cc2ccc4c(c2C1)OCO4)OCO3 [Protopine]	12.2 ± 0.13		-0.25	1.72	-0.67	0.05	1.45	1.78	-0.45	-0.23	1.17	0.88	0.14	0.19	1.38	0.9	
O=c1cc(-c2ccc(O)c(O)c2)oc2cc(O)cc(O)c12 [Luteolin]	12.5 ± 0.16	-0.73	-0.18	1.23	0.21	0.27	0.96		1.42	-0.52		0.05	-0.56	-0.43	0.16		-0.39
COc1cc(NC(C)CCCN)c2ncccc2c1 (stereo unspecified) [Primaquine Diphosphate]	12.6 ± 0.24	0.58	1.17	-0.56	-1.22	0.32	-1.15		-1.2	-0.88	-0.43	-0.39	0.32	-1.39	-0.75	-0.49	0.98
Nc1ccc(S(=O)(=O)Nc2ccccn2)cc1 [Sulfapyridine]	12.2 ± 0.13	0.95	0.24	-0.23		-0.9	-0.25		-0.55	-0.75	-0.68	-0.45	-0.9	-0.97	-0.73	-0.89	-0.46
CCn1cc(C(=O)O)c(=O)c2cc(F)c(N3CCNCC3)nc21 [Enoxacin Sesquihydrate]	12.2 ± 0.23	-0.92	0.76	-0.96	1.2	-1.49	0.91		0.47		-0.59	-0.17	-0.85	0.88	0.36	-0.27	0.03
CN(C)CCc1c[nH]c2ccc(Cn3cncn3)cc12 [Rizatriptan Benzoate]	12.63 ± 0.099		-0.1	0.9	-0.69		0.31	1.18		-1.14		0.78	0.35	-0.59	-0.44	0.89	
O=C1Cc2cc(CCN3CCN(c4nsc5ccccc45)CC3)c(Cl)cc2N1 [Ziprasidone HCl]	12.2 ± 0.18	-0.07	0	1.56	-0.99	0.97	-0.33		-0.4	-0.51	1.22	0.15	1.1	0.81	0.56		0.58
